Laboratory results as given in PubChem BioAssay (EPA / NIEHS).
Activity calls are given as the source filed them. How the source made its calls: active means hit-call score of the fitted dose curve at least 0.9, where 1 is the maximum; inactive means score below 0.9.

Columns and labels:
[1] = read-out: TIMP metallopeptidase inhibitor 2 (TIMP2), TIMP2 (gene 7077); assay: BSK_KF3CT_TIMP2: BioMAP Diversity Plus: KF3CT Assay for TIMP metallopeptidase inhibitor 2 (TIMP2) Biomarker Activity (AID 2283071); settings: primary human keratinocytes with fibroblasts; actives raise or lower the signal
Method in brief: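 Cells: human keratinocytes co-cultured with foreskin fibroblasts. Treat with chemical, 24 h. Measure TIMP-2 by ELISA; fit curves bidirectionally vs DMSO baseline.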

[2] = read-out: Transforming growth factor beta 1 (TGFb1), TGFB1 (gene 7040); assay: BSK_KF3CT_TGFb1: BioMAP Diversity Plus: KF3CT Assay for Transforming growth factor beta 1 (TGFb1) Biomarker Activity (AID 2283072); settings: primary human keratinocytes with fibroblasts; actives raise or lower the signal
Method in brief: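 Primary human skin cells (keratinocytes, foreskin fibroblasts) were co-cultured, exposed to test chemical and sampled at 24 h. TGF-b1 levels were measured by ELISA and fitted bidirectionally relative to DMSO.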

[3] = read-out: Matrix Metallopeptidase 9 (MMP9), MMP9 (gene 4318); assay: BSK_KF3CT_MMP9: BioMAP Diversity Plus: KF3CT Assay for Matrix Metallopeptidase 9 (MMP9) Biomarker Activity (AID 2283074); settings: primary human keratinocytes with fibroblasts; actives raise or lower the signal;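 on AC50: MMP9 protein level quantified by ELISA in the co-culture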
Method in brief: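 Human keratinocyte and foreskin fibroblast co-culture exposed to chemicals for 24 h; MMP9 biomarker measured by ELISA, bidirectional fitting relative to DMSO; cytotoxicity tracked by SRB total protein staining in parallel cultures.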

CD40, CD40 (gene 958) = assay: BSK_LPS_CD40: BioMAP Diversity Plus: LPS Assay for CD40 Biomarker Activity (AID 2283076); settings: primary human HUVEC with PBMC; actives raise or lower the signal
Method in brief: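 HUVEC plus PBMC co-culture stimulated with LPS; CD40 quantified by ELISA 24 h after compound dosing. Fitting was bidirectional relative to DMSO. SRB staining of parallel cultures flagged overt cytotoxicity.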

[4] = read-out: E-selectin (Homo sapiens) (UniProt P16581); assay: BSK_LPS_Eselectin: BioMAP Diversity Plus: LPS Assay for Eselectin Biomarker Activity (AID 2283077); settings: primary human HUVEC with PBMC; actives raise or lower the signal
Method in brief: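 Human umbilical vein endothelial cells co-cultured with PBMC under LPS stimulation; cell-surface E-selectin measured by ELISA 24 h after dosing. Change in either direction versus DMSO, with SRB total-protein staining in parallel cultures for cytotoxicity.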

[5] = read-out: Interleukin-8 (IL8), CXCL8 (gene 3576); assay: BSK_LPS_IL8: BioMAP Diversity Plus: LPS Assay for Interleukin-8 (IL8) Biomarker Activity (AID 2283078); settings: primary human HUVEC with PBMC; actives raise or lower the signal
Method in brief: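 Human umbilical vein endothelial cells co-cultured with PBMC, LPS-stimulated, exposed to compound for 24 h. IL-8 quantified by ELISA; fitted in both directions against DMSO, with SRB total-protein staining of parallel cultures for cytotoxicity.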

[6] = read-out: Interleukin-1 alpha (IL1a), IL1A (gene 3552); assay: BSK_LPS_IL1a: BioMAP Diversity Plus: LPS Assay for Interleukin-1 alpha (IL1a) Biomarker Activity (AID 2283080); settings: primary human HUVEC with PBMC; actives raise or lower the signal
Method in brief: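 Human umbilical vein endothelial cells co-cultured with PBMC and stimulated with LPS; IL-1a measured by ELISA 24 h after dosing. Bidirectional fitting against DMSO; cytotoxicity checked by SRB staining in parallel cultures.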

[7] = read-out: C-C motif chemokine 2 (Homo sapiens) (UniProt P13500); assay: BSK_KF3CT_MCP1: BioMAP Diversity Plus: KF3CT Assay for Monocyte Chemoattractant Protein 1 (MCP1/CCL2) Biomarker Activity (AID 2283073); settings: primary human keratinocytes with fibroblasts; actives raise or lower the signal
Method in brief: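 Human keratinocyte–foreskin fibroblast co-culture; MCP-1 measured by ELISA 24 h after dosing. Bidirectional fit vs DMSO; cytotoxicity tracked by SRB total protein in parallel cultures.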

[8] = BSK_LPS_SRB: Viability Assessment in the BioMAP Diversity Plus: LPS Assay (AID 2283079); settings: primary human HUVEC with PBMC;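 further: total protein by sulforhodamine B absorbance as a cytotoxicity measure; measured one day after compound addition; fitted in both directions against DMSO so loss or gain of signal counts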
Method in brief: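 Co-culture of human umbilical vein endothelial cells and PBMC, read 24 h after dosing. Total protein by 0.1% SRB staining after 10% TCA fixation, absorbance at 560 nm; bidirectional fit against DMSO.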

[9] = read-out: urokinase plasminogen activator (uPA), PLAU (gene 5328); assay: BSK_KF3CT_uPA: BioMAP Diversity Plus: KF3CT Assay for urokinase plasminogen activator (uPA) Biomarker Activity (AID 2283075); settings: primary human keratinocytes with fibroblasts; actives raise or lower the signal
Method in brief: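 Primary human keratinocyte/foreskin fibroblast co-culture exposed to chemical; uPA measured by ELISA at 24 h. Bidirectional fit versus DMSO, with parallel SRB total-protein staining for cytotoxicity.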

Measured: AC50

E-selectin (Homo sapiens), sequence (P16581 whole entry, looked up): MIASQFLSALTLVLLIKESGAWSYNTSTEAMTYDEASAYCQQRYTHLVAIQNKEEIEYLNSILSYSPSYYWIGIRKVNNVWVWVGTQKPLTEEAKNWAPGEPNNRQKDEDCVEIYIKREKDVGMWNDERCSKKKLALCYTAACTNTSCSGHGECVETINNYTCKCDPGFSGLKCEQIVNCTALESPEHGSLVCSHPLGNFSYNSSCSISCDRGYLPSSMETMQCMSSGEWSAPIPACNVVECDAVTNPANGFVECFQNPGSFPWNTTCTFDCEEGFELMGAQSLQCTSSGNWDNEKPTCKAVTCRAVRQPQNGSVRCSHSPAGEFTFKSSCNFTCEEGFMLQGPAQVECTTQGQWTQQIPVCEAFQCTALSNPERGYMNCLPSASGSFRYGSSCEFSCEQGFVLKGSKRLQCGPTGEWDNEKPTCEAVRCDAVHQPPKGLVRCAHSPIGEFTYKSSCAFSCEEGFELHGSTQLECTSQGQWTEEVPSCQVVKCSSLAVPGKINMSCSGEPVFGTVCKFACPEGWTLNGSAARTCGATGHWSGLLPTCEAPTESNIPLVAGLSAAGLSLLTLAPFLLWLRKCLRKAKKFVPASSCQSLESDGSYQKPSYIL

O=S1OCC2C(CO1)C1(Cl)C(Cl)=C(Cl)C2(Cl)C1(Cl)Cl (stereo unspecified)
inactive: [2]
active: [1] 26.9 µM | [3] 15.9 µM | CD40, CD40 (gene 958) 29.2 µM | [4] 30.9 µM | [5] 33.5 µM | [6] 16.3 µM

N#CN
not listed: [8] | [9]
inactive: all other assays above

CCC(C)Nc1c([N+](=O)[O-])cc(C(C)(C)C)cc1[N+](=O)[O-] (stereo unspecified)
active: CD40, CD40 (gene 958) 31.9 µM | [4] 14.6 µM | [8] 20 µM
not listed: [1] | [9]
inactive: all other assays above

COP(=S)(OC)Oc1ccc(SC)c(C)c1
not listed: [8]
inactive: all other assays above

Cc1cc(C)nc(NC(=O)NS(=O)(=O)c2ccccc2C(=O)OC2COC2)n1
not listed: [1] | [8]
inactive: all other assays above

OCCOc1ccccc1
not listed: [9]
inactive: all other assays above

O=C(Nc1ccccc1)Nc1cnns1
not listed: [1] | [9]
inactive: all other assays above

O=[N+]([O-])c1c(Cl)c(Cl)c(Cl)c(Cl)c1Cl
inactive: [2] | [7] | [5] | [6]
active: [1] 29.9 µM | [3] 15.7 µM | CD40, CD40 (gene 958) 17.9 µM | [4] 31.1 µM

O=C(O)CCCOc1ccc(Cl)cc1Cl
not listed: [8] | [9]
inactive: all other assays above

CC1(C)C(C=C(Cl)Cl)C1C(=O)OC(C#N)c1ccc(F)c(Oc2ccccc2)c1 (stereo unspecified)
active: [5] 20 µM
not listed: [8] | [9]
inactive: all other assays above
